The OligoGym collection

What follows are sequences tested against C1orf115 (assay: pooled miR-30 sensor sort-seq; sequence = guide strand). Details: shRNA.
Note: reference of the scale not given here.

| Sequence | sensor-assay potency score (higher = more potent) |
| --- | --- |
| TCTGACTCTAGTAACATCCTCT | 0.697 |
| TGACTCTAGTAACATCCTCTTC | -1.03 |
| TTGAGGAATAAACAGCTCCTTA | -1.12 |
| TTCCTCCGGTACCTCTTCCTGG | -1.14 |
| TTTTCTCTTCCAAATATGCTGT | -0.444 |

These sequences were tested against C1orf131 in the same assay as above. Details: shRNA.

| Sequence | sensor-assay potency score (higher = more potent) |
| --- | --- |
| TTGAATTTTCCAACCTGTCCAA | 0.318 |
| TTTGGATTTCCTGTCCTCCTGT | 0.0328 |
| TTATGATCTTCTTCTGTTCTGT | -0.0808 |
| TAAATTACTAGATTCTTGGTTC | 0.886 |
| TAACCCGTGATACCAAACCGGT | -1.37 |
| TTTCTTGATATCAACTGGGCTC | -0.367 |
| TTGTAATTCACATAACTCTTTT | -0.919 |
| TTTTTCTTGAAAATATCTGTTT | -0.422 |
| TATTTTCTTGATATCAACTGGG | 0.559 |
| TTTAATGTAAACTACTAGCATT | -0.73 |
| TTCTGTACCTCCAAAGTCGTAA | -0.764 |
| TTCTTTATGATCTTCTTCTGTT | -0.273 |

The sequences below were run against C1orf168 in the same assay as above. Details: shRNA.

| Sequence | sensor-assay potency score (higher = more potent) |
| --- | --- |
| TTGATGACAATAATCTCTTTGT | -0.247 |
| TTTCTGATTCTTCAGCACCGTT | -1.25 |
| TTTCTTGAAGAATTGCTGCAGT | 0.0759 |
| TAGACATTGAAAGATAACCTTT | -0.653 |
| TATCACTAGATTTTGTTCGGTG | 0.284 |
| TTCTAGGAGAGAAACTTTCTGA | -0.177 |
| TATTAGAAGCAAACTAACCATC | -0.751 |
| TTTCACATTCTCTTGAACTGAC | 0.742 |
| TTCTCTTGAACTGACAGTGAAG | -0.905 |
| TTTGTTTCCAGCTTTTTCCTGG | 0.241 |
| TAGAAGCAAACTAACCATCTGC | 0.515 |
| TTGACATGTAAACTGAAACTGA | -0.315 |

The sequences below were run against C1orf61 in the same assay as above. Details: shRNA.

| Sequence | sensor-assay potency score (higher = more potent) |
| --- | --- |
| TCTATCGTCCACACGGAGGAAG | -0.948 |
| TATAGATCTTGGTTAGACATGG | -0.143 |
| TATAGCCATATAGATCTTGGTT | -1.16 |
| TCGGGGACTTGAGAGGTCCTGA | -0.479 |
| TTGGTCTCCCAACTTAGCCATG | -1.74 |
| AACCAGATGAAGTACATTCTTC | -0.97 |
| TTGAGAGGTCCTGAGTGGCAGG | -0.741 |
| AAGATCATGGAATTTCTCCTGA | 0.708 |
| TTGTGCTGCCTGGAGGACGAGG | -1.4 |
| TTCTTCTTTTTGGTCTCCCAAC | -1.55 |
| TTCTTTTTGGTCTCCCAACTTA | -0.917 |
